Calls of active or inactive are those of the source. How the source made its calls: active means hit-call score of the fitted dose curve at least 0.9, where 1 is the maximum; inactive means score below 0.9.
Tests used:
[1] = read-out: Interleukin-1 alpha (IL1a), IL1A (gene 3552); test: BSK_KF3CT_IL1a: BioMAP Diversity Plus: KF3CT Assay for Interleukin-1 alpha (IL1a) Biomarker Activity (AID 2283070); details: primary human keratinocytes with fibroblasts; actives raise or lower the signal
Summary of the method: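 Human keratinocyte plus foreskin fibroblast primary co-culture, sampled 24 h after chemical dosing. IL-1a measured by ELISA; responses fitted bidirectionally against DMSO baseline (negative control), so gain or loss of signal both count.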

[2] = read-out: TIMP metallopeptidase inhibitor 2 (TIMP2), TIMP2 (gene 7077); test: BSK_KF3CT_TIMP2: BioMAP Diversity Plus: KF3CT Assay for TIMP metallopeptidase inhibitor 2 (TIMP2) Biomarker Activity (AID 2283071); details: primary human keratinocytes with fibroblasts; actives raise or lower the signal
Summary of the method: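 Keratinocyte–fibroblast co-culture, 24 h exposure; TIMP-2 ELISA, DMSO-normalised bidirectional fit. Parallel SRB (0.1%, TCA-fixed, 560 nm) total-protein staining gauges cytotoxicity.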

[3] = read-out: Transforming growth factor beta 1 (TGFb1), TGFB1 (gene 7040); test: BSK_KF3CT_TGFb1: BioMAP Diversity Plus: KF3CT Assay for Transforming growth factor beta 1 (TGFb1) Biomarker Activity (AID 2283072); details: primary human keratinocytes with fibroblasts; actives raise or lower the signal
Summary of the method: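 Signal changes in either direction, relative to DMSO, define activity here. TGF-b1 is read by ELISA from a human keratinocyte-fibroblast co-culture 24 h post-dose.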

[4] = read-out: C-C motif chemokine 2 (Homo sapiens) (UniProt P13500); test: BSK_KF3CT_MCP1: BioMAP Diversity Plus: KF3CT Assay for Monocyte Chemoattractant Protein 1 (MCP1/CCL2) Biomarker Activity (AID 2283073); details: primary human keratinocytes with fibroblasts; actives raise or lower the signal
Summary of the method: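 Human keratinocyte–foreskin fibroblast co-culture; MCP-1 measured by ELISA 24 h after dosing. Bidirectional fit vs DMSO; cytotoxicity tracked by SRB total protein in parallel cultures.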

[5] = read-out: Matrix Metallopeptidase 9 (MMP9), MMP9 (gene 4318); test: BSK_KF3CT_MMP9: BioMAP Diversity Plus: KF3CT Assay for Matrix Metallopeptidase 9 (MMP9) Biomarker Activity (AID 2283074); details: primary human keratinocytes with fibroblasts; actives raise or lower the signal;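 on AC50: MMP9 protein level quantified by ELISA in the co-culture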
Summary of the method: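 Keratinocyte plus foreskin fibroblast human primary skin co-culture was dosed with chemical and MMP-9 was quantified by ELISA 24 h later. Bidirectional curve fitting used DMSO as negative control and activity baseline.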

[6] = read-out: urokinase plasminogen activator (uPA), PLAU (gene 5328); test: BSK_KF3CT_uPA: BioMAP Diversity Plus: KF3CT Assay for urokinase plasminogen activator (uPA) Biomarker Activity (AID 2283075); details: primary human keratinocytes with fibroblasts; actives raise or lower the signal
Summary of the method: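 Human keratinocyte plus foreskin fibroblast primary co-culture exposed to chemical for 24 h. uPA levels were quantified by ELISA, and activity was fitted bidirectionally against a DMSO negative-control baseline.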

[7] = read-out: E-selectin (Homo sapiens) (UniProt P16581); test: BSK_LPS_Eselectin: BioMAP Diversity Plus: LPS Assay for Eselectin Biomarker Activity (AID 2283077); details: primary human HUVEC with PBMC; actives raise or lower the signal
Summary of the method: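 Human umbilical vein endothelial cells co-cultured with PBMC under LPS stimulation; cell-surface E-selectin measured by ELISA 24 h after dosing. Change in either direction versus DMSO, with SRB total-protein staining in parallel cultures for cytotoxicity.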

[8] = read-out: Interleukin-8 (IL8), CXCL8 (gene 3576); test: BSK_LPS_IL8: BioMAP Diversity Plus: LPS Assay for Interleukin-8 (IL8) Biomarker Activity (AID 2283078); details: primary human HUVEC with PBMC; actives raise or lower the signal
Summary of the method: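 Human umbilical vein endothelial cells co-cultured with PBMC, LPS-stimulated, exposed to compound for 24 h. IL-8 quantified by ELISA; fitted in both directions against DMSO, with SRB total-protein staining of parallel cultures for cytotoxicity.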

[9] = BSK_LPS_SRB: Viability Assessment in the BioMAP Diversity Plus: LPS Assay (AID 2283079); details: primary human HUVEC with PBMC;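 further: total protein by sulforhodamine B absorbance as a cytotoxicity measure; measured one day after compound addition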
Summary of the method: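 Co-culture of human umbilical vein endothelial cells and PBMC, read 24 h after dosing. Total protein by 0.1% SRB staining after 10% TCA fixation, absorbance at 560 nm; bidirectional fit against DMSO.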

[10] = read-out: Interleukin-1 alpha (IL1a), IL1A (gene 3552); test: BSK_LPS_IL1a: BioMAP Diversity Plus: LPS Assay for Interleukin-1 alpha (IL1a) Biomarker Activity (AID 2283080); details: primary human HUVEC with PBMC; actives raise or lower the signal
Summary of the method: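 Human umbilical vein endothelial cells co-cultured with PBMC and stimulated with LPS; IL-1a measured by ELISA 24 h after dosing. Bidirectional fitting against DMSO; cytotoxicity checked by SRB staining in parallel cultures.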

[11] = read-out: Monocyte Chemoattractant Protein-1 (MCP1), CCL2 (gene 6347); test: BSK_LPS_MCP1: BioMAP Diversity Plus: LPS Assay for Monocyte Chemoattractant Protein-1 (MCP1) Biomarker Activity (AID 2283081); details: primary human HUVEC with PBMC; actives raise or lower the signal;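 on AC50: secreted MCP-1 protein quantified by ELISA in culture supernatant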
Summary of the method: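 Human umbilical vein endothelial cells co-cultured with PBMC, LPS-stimulated; secreted MCP-1 measured by ELISA 24 h after compound addition. Bidirectional curve fitting against DMSO baseline; SRB total-protein staining in parallel cultures for cytotoxicity.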

[12] = BSK_LPS_PGE2: BioMAP Diversity Plus: LPS Assay for Prostaglandin E2 (PGE2) Biomarker Activity (AID 2283082); details: primary human HUVEC with PBMC; actives raise or lower the signal;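 on AC50: secreted prostaglandin E2 measured by ELISA in LPS-stimulated co-culture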
Summary of the method: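 Endpoint derived from bidirectional curve fitting versus DMSO of ELISA-measured PGE2 in LPS-stimulated human primary vascular co-culture (HUVEC with PBMC) harvested at 24 h.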

[13] = read-out: Macrophage colony-stimulating factor (MCSF), CSF1 (gene 1435); test: BSK_LPS_MCSF: BioMAP Diversity Plus: LPS Assay for Macrophage colony-stimulating factor (MCSF) Biomarker Activity (AID 2283083); details: primary human HUVEC with PBMC; actives raise or lower the signal
Summary of the method: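 HUVEC–PBMC co-culture, M-CSF measured by ELISA 24 h after chemical dosing. Fitted in both directions relative to DMSO as negative control; overt cytotoxicity assessed by SRB total-protein staining in parallel cultures.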

[14] = read-out: Tissue Factor, F3 (gene 2152); test: BSK_LPS_TissueFactor: BioMAP Diversity Plus: LPS Assay for Tissue Factor Biomarker Activity (AID 2283084); details: primary human HUVEC with PBMC; actives raise or lower the signal
Summary of the method: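 Human umbilical vein endothelial cells co-cultured with PBMC were dosed with compound. Cell-surface CD142 was measured by ELISA 24 h later. Activity was fitted bidirectionally against DMSO, with SRB total-protein staining in parallel cultures for cytotoxicity.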

[15] = read-out: Tumor necrosis factor (Homo sapiens) (UniProt P01375); test: BSK_LPS_TNFa: BioMAP Diversity Plus: LPS Assay for Tumour Necrosis Factor alpha (TNFa) Biomarker Activity (AID 2283085); details: primary human HUVEC with PBMC; actives raise or lower the signal;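 on AC50: TNFa protein level quantified by ELISA in the co-culture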
Summary of the method: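 Primary human vascular co-culture of HUVEC and PBMC; TNFa ELISA 24 h after treatment, analysed as increase or decrease relative to DMSO control.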

[16] = read-out: Vascular cell adhesion molecule 1 (VCAM1), VCAM1 (gene 7412); test: BSK_LPS_VCAM1: BioMAP Diversity Plus: LPS Assay for Vascular cell adhesion molecule 1 (VCAM1) Biomarker Activity (AID 2283086); details: primary human HUVEC with PBMC; actives raise or lower the signal
Summary of the method: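 Primary human vascular co-culture (umbilical vein endothelium plus PBMC) stimulated with LPS received chemical; 24 h later VCAM-1 was read by ELISA. Overt cytotoxicity was assessed by sulforhodamine B staining of parallel cultures at the same time point.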

[17] = read-out: CD38, CD38 (gene 952); test: BSK_SAg_CD38: BioMAP Diversity Plus: SAg Assay for CD38 Biomarker Activity (AID 2283087); details: primary human HUVEC with PBMC; actives raise or lower the signal
Summary of the method: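 Fluorescence ELISA of cell-surface CD38 served as the read-out, with either increase or decrease fitted against DMSO controls. Cells were a human umbilical vein endothelium plus PBMC co-culture under SEB/TSST-1 stimulation, measured 24 h after dosing.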

[18] = read-out: CD40, CD40 (gene 958); test: BSK_SAg_CD40: BioMAP Diversity Plus: SAg Assay for CD40 Biomarker Activity (AID 2283088); details: primary human HUVEC with PBMC; actives raise or lower the signal
Summary of the method: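 HUVEC plus PBMC co-culture, superantigen-activated, with CD40 read by ELISA 24 h after dosing. Curves fitted in both directions against DMSO. Overt cytotoxicity checked by parallel SRB total-protein staining.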

[19] = read-out: CD69, CD69 (gene 969); test: BSK_SAg_CD69: BioMAP Diversity Plus: SAg Assay for CD69 Biomarker Activity (AID 2283089); details: primary human HUVEC with PBMC; actives raise or lower the signal;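 on AC50: cell surface CD69 protein quantified by ELISA with fluorescence detection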
Summary of the method: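 Primary human vascular co-culture (umbilical vein endothelium with peripheral blood mononuclear cells) exposed to test chemical for 24 h. CD69 levels quantified by fluorescence ELISA; DMSO served as negative control for bidirectional fitting.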

[20] = read-out: CD40, CD40 (gene 958); test: BSK_LPS_CD40: BioMAP Diversity Plus: LPS Assay for CD40 Biomarker Activity (AID 2283076); details: primary human HUVEC with PBMC; actives raise or lower the signal
Summary of the method: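 HUVEC plus PBMC co-culture stimulated with LPS; CD40 quantified by ELISA 24 h after compound dosing. Fitting was bidirectional relative to DMSO. SRB staining of parallel cultures flagged overt cytotoxicity.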

Measured: AC50

E-selectin (Homo sapiens), sequence (P16581 whole entry, looked up): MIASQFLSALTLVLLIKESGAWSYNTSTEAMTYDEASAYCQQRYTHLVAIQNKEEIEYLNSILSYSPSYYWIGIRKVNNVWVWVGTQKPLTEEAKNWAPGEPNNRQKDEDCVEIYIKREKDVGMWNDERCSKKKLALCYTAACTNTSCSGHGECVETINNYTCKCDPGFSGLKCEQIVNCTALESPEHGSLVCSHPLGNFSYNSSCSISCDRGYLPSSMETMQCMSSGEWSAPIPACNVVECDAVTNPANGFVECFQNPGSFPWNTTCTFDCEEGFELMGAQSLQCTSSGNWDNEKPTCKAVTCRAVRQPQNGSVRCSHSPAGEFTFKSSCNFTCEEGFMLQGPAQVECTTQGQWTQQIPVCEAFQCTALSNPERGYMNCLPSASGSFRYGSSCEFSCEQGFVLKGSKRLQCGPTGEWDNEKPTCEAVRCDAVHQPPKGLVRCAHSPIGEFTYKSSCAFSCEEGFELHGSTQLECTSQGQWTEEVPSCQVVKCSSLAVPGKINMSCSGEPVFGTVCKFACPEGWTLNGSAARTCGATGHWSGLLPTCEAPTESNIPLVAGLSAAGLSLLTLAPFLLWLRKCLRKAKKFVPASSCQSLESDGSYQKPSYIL
Tumor necrosis factor (Homo sapiens), sequence (P01375 whole entry, looked up): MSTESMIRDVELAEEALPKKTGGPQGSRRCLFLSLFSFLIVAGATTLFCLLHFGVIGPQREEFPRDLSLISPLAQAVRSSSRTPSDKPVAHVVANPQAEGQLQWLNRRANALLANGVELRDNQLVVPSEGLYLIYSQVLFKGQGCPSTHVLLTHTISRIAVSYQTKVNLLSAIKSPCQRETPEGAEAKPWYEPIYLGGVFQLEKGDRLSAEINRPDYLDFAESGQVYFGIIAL

CCCCC(CC)COC(=O)c1ccccc1C(=O)O (centres undefined)
active: [15] 21.8 µM | [16] 22.9 µM
not listed: [20]
inactive: all other assays above

COC(=O)CSc1cc(N=c2sc(=O)n3n2CCCC3)c(F)cc1Cl
active: [15] 9.6 µM
not listed: [3]
inactive: all other assays above

O=C(O)c1ccccc1
not listed: [20]
inactive: all other assays above

O=C(c1ccccc1)C1CCCCC1
not listed: [20]
inactive: all other assays above

Cc1nn(C)c(Oc2ccccc2)c1C=NOCc1ccc(C(=O)OC(C)(C)C)cc1
inactive: [1] | [2] | [3] | [6] | [7] | [14] | [15]
active: [4] 12.7 µM | [5] 11.8 µM | [8] 8.08 µM | [9] 12.6 µM | [10] 13.2 µM | [11] 17.5 µM | [12] 1.11 µM | [13] 3.48 µM | [16] 9.84 µM | [17] 5.76 µM | [18] 6.66 µM | [19] 4.1 µM

CCOC(=O)[C@H](C)Oc1ccc(Oc2nc3ccc(Cl)cc3o2)cc1
active: [12] 8.85 µM | [17] 29.9 µM
not listed: [20]
inactive: all other assays above
